The panel holds about 83,000 compounds, 20% with a hit somewhere; the sample as a whole holds those more often.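 Step 1: grow cells in 96-well plates. Step 2: add test compound at a single concentration. Step 3: incubate 48 h. Step 4: record percent growth.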 Active and inactive are the calls of the source. How the source made its calls: active means growth percent below 10; inactive means the rest.
Experiments:
Assay in all cases: NCI-60 one-dose screen, 48 h (100 = growth as untreated, 0 = no growth, -100 = all killed)
OVCAR-8 ovarian = conditions: 10 µM
OVCAR-5 ovarian = conditions: 10 µM
OVCAR-4 ovarian = conditions: 10 µM
SK-OV-3 ovarian = conditions: 10 µM
IGROV1 ovarian = conditions: 10 µM
OVCAR-3 ovarian = conditions: 10 µM
HS 578T breast = conditions: 10 µM
NCI/ADR-RES ovarian = conditions: 10 µM
T-47D breast = conditions: 10 µM
BT-549 breast = conditions: 10 µM
MDA-MB-435 melanoma = conditions: 10 µM
SW-620 colon = conditions: 10 µM
MCF7 breast = conditions: 10 µM unless noted
HCC-2998 colon = conditions: 10 µM
KM12 colon = conditions: 10 µM
RPMI-8226 leukemia = conditions: 10 µM
HCT-116 colon = conditions: 10 µM

Measured: growth

O=C(O)CCCC(=O)O
inactive: OVCAR-8 ovarian 99.4% | OVCAR-5 ovarian 104% | OVCAR-4 ovarian 84.3% | SK-OV-3 ovarian 104% | IGROV1 ovarian 104% | OVCAR-3 ovarian 102% | HS 578T breast 110% | NCI/ADR-RES ovarian 103% | T-47D breast 128% | BT-549 breast 118% | MDA-MB-435 melanoma 107% | SW-620 colon 93.1% | MCF7 breast 101% | HCC-2998 colon 103% | KM12 colon 92.4%

COc1cc2c(cc1OC)[C@H](C(=O)O)[C@@H](c1ccc(OC(C)C)c(OC)c1)N(C)C2=O
inactive: RPMI-8226 leukemia 95.7% | OVCAR-5 ovarian 98% | OVCAR-4 ovarian 100% | SK-OV-3 ovarian 104% | IGROV1 ovarian 138% | OVCAR-3 ovarian 104% | HS 578T breast 89.3% | NCI/ADR-RES ovarian 111% | T-47D breast 96% | BT-549 breast 91.6% | MDA-MB-435 melanoma 101% | SW-620 colon 109% | MCF7 breast 108% | HCT-116 colon 101% | HCC-2998 colon 108% | KM12 colon 107%

Cc1cccc(CO)c1
inactive: RPMI-8226 leukemia 114% | OVCAR-8 ovarian 101% | OVCAR-5 ovarian 107% | OVCAR-4 ovarian 103% | IGROV1 ovarian 115% | OVCAR-3 ovarian 98.9% | HS 578T breast 101% | NCI/ADR-RES ovarian 106% | T-47D breast 98.8% | BT-549 breast 106% | MDA-MB-435 melanoma 108% | SW-620 colon 103% | MCF7 breast 96.6% | HCT-116 colon 104% | KM12 colon 97%

c1cc[n+](C2c3ccccc3C([n+]3ccccc3)c3ccccc32)cc1 (stereo not drawn)
inactive: OVCAR-8 ovarian 46.8% | OVCAR-5 ovarian 95% | OVCAR-4 ovarian 75.3% | IGROV1 ovarian 30.4% | OVCAR-3 ovarian 77.1% | NCI/ADR-RES ovarian 106% | T-47D breast 75.5% | BT-549 breast 100% | MDA-MB-435 melanoma 79.3% | SW-620 colon 69.8% | MCF7 breast 68.8% | HCC-2998 colon 68.2% | KM12 colon 56.7%

Cc1cc(N)c(S(=O)(=O)O)c(N)c1
inactive: RPMI-8226 leukemia 95.6% | OVCAR-8 ovarian 109% | OVCAR-4 ovarian 103% | SK-OV-3 ovarian 100% | IGROV1 ovarian 130% | OVCAR-3 ovarian 112% | T-47D breast 89.7% | BT-549 breast 57.8% | MDA-MB-435 melanoma 101% | SW-620 colon 90.8% | MCF7 breast 105% | HCT-116 colon 91.9% | HCC-2998 colon 86.3% | KM12 colon 107%

CC(=O)N(C)c1ccc([N+](=O)[O-])cc1
inactive: RPMI-8226 leukemia 120% | OVCAR-8 ovarian 99.6% | OVCAR-5 ovarian 91.8% | OVCAR-4 ovarian 119% | IGROV1 ovarian 117% | OVCAR-3 ovarian 118% | HS 578T breast 120% | NCI/ADR-RES ovarian 106% | T-47D breast 94.7% | BT-549 breast 97.4% | MDA-MB-435 melanoma 113% | SW-620 colon 107% | MCF7 breast 95.6% | HCT-116 colon 102% | HCC-2998 colon 94.8% | KM12 colon 114%

C=CCNc1nnc(C)s1
inactive: RPMI-8226 leukemia 101% | OVCAR-5 ovarian 96% | OVCAR-4 ovarian 113% | SK-OV-3 ovarian 115% | OVCAR-3 ovarian 110% | HS 578T breast 101% | NCI/ADR-RES ovarian 103% | T-47D breast 95.4% | BT-549 breast 122% | MDA-MB-435 melanoma 124% | SW-620 colon 107% | MCF7 breast 102% | HCT-116 colon 104% | HCC-2998 colon 112% | KM12 colon 101%

Clc1ccc(-c2n[nH]c3c2Cc2ccccc2-3)cc1Cl
inactive: RPMI-8226 leukemia 57.9% | OVCAR-8 ovarian 110% | OVCAR-5 ovarian 111% | OVCAR-4 ovarian 99.9% | IGROV1 ovarian 63% | OVCAR-3 ovarian 110% | HS 578T breast 110% | T-47D breast 29% | BT-549 breast 97.6% | MDA-MB-435 melanoma 107% | SW-620 colon 111% | MCF7 breast 35.4% | HCT-116 colon 90.8% | HCC-2998 colon 92.2% | KM12 colon 102%

Brc1cnc2ccccc2c1
inactive: OVCAR-8 ovarian 104% | OVCAR-5 ovarian 96.3% | OVCAR-4 ovarian 118% | SK-OV-3 ovarian 111% | IGROV1 ovarian 107% | OVCAR-3 ovarian 99.7% | NCI/ADR-RES ovarian 102% | T-47D breast 108% | BT-549 breast 103% | MDA-MB-435 melanoma 105% | SW-620 colon 95.8% | MCF7 breast 101% | HCT-116 colon 106% | KM12 colon 100%

COc1ccccc1N1CCN(C(=S)Nc2ccccc2)CC1
inactive: RPMI-8226 leukemia 90.9% | OVCAR-8 ovarian 97.6% | OVCAR-5 ovarian 107% | OVCAR-4 ovarian 108% | IGROV1 ovarian 98.9% | HS 578T breast 104% | NCI/ADR-RES ovarian 95.8% | T-47D breast 90.9% | BT-549 breast 91.7% | MDA-MB-435 melanoma 102% | SW-620 colon 103% | MCF7 breast 99.5% | HCT-116 colon 103% | HCC-2998 colon 134%

Cc1cc(/C=C/c2ccc3cc(N(C)C)ccc3[n+]2C)c(C)n1-c1ccccc1
inactive: OVCAR-4 ovarian 10.4% | NCI/ADR-RES ovarian 24.7%
active: RPMI-8226 leukemia -30.2% | OVCAR-8 ovarian -60.4% | SK-OV-3 ovarian -32.2% | IGROV1 ovarian 3.27% | OVCAR-3 ovarian -73.3% | HS 578T breast -9.95% | T-47D breast -47.3% | BT-549 breast -52.2% | MDA-MB-435 melanoma -49.8% | SW-620 colon 7.4% | MCF7 breast -11.6% | HCT-116 colon -10.3% | HCC-2998 colon 0.715% | KM12 colon -62.1%

CCOC(=O)/C(C#N)=C/c1cccc(C)c1
inactive: OVCAR-8 ovarian 103% | OVCAR-5 ovarian 96.1% | OVCAR-4 ovarian 104% | SK-OV-3 ovarian 101% | OVCAR-3 ovarian 106% | NCI/ADR-RES ovarian 97.3% | T-47D breast 86.5% | BT-549 breast 64.1% | MDA-MB-435 melanoma 107% | SW-620 colon 103% | MCF7 breast 91.3% | HCC-2998 colon 102% | KM12 colon 103%

CCc1nn(Cc2ccccc2)c2nc(C)c(CCc3ccccc3)c(Cl)c12
inactive: RPMI-8226 leukemia 72% | OVCAR-5 ovarian 95.1% | OVCAR-4 ovarian 86.2% | SK-OV-3 ovarian 97.1% | OVCAR-3 ovarian 109% | HS 578T breast 92.2% | NCI/ADR-RES ovarian 92% | T-47D breast 59.2% | BT-549 breast 99.3% | MDA-MB-435 melanoma 92.4% | SW-620 colon 99.2% | MCF7 breast 82.7% | HCT-116 colon 81.2% | HCC-2998 colon 101% | KM12 colon 101%

CC1=CC(=O)c2ccccc2C1=O
inactive: OVCAR-8 ovarian 107% | OVCAR-5 ovarian 105% | OVCAR-4 ovarian 112% | SK-OV-3 ovarian 108% | IGROV1 ovarian 112% | HS 578T breast 103% | NCI/ADR-RES ovarian 107% | T-47D breast 98.7% | BT-549 breast 116% | MDA-MB-435 melanoma 107% | SW-620 colon 106% | MCF7 breast 100% | HCT-116 colon 104% | HCC-2998 colon 108% | KM12 colon 104%

S=c1sc2ccccc2n1CN1CCCCC1
inactive: OVCAR-8 ovarian 99.6% | OVCAR-5 ovarian 85% | SK-OV-3 ovarian 94.5% | IGROV1 ovarian 105% | OVCAR-3 ovarian 93.3% | HS 578T breast 100% | NCI/ADR-RES ovarian 93.4% | T-47D breast 100% | BT-549 breast 90.3% | MDA-MB-435 melanoma 104% | SW-620 colon 90% | MCF7 breast 115% | HCT-116 colon 102% | HCC-2998 colon 116% | KM12 colon 98.4%

CC(C(=O)O)(C1CCCCC1)C1(O)CCCCC1 (stereo not drawn)
inactive: OVCAR-8 ovarian 104% | OVCAR-5 ovarian 109% | OVCAR-4 ovarian 108% | SK-OV-3 ovarian 101% | OVCAR-3 ovarian 107% | HS 578T breast 119% | NCI/ADR-RES ovarian 106% | T-47D breast 102% | BT-549 breast 103% | MDA-MB-435 melanoma 105% | SW-620 colon 105% | MCF7 breast 105% | HCT-116 colon 104% | KM12 colon 98.4%

CO[C@H]1C[C@@H]2CC[C@@H](C)[C@@](O)(O2)C(=O)C(=O)N2CCCC[C@H]2C(=O)O[C@H]([C@H](C)C[C@@H]2CC[C@@H](O)[C@H](OC)C2)CC(=O)[C@H](C)C=C(C)[C@@H](O)[C@@H](OC)C(=O)[C@H](C)C[C@H](C)/C=C/C=C/C=C1C
active: OVCAR-5 ovarian -6.29%
inactive: RPMI-8226 leukemia 23.8% | OVCAR-4 ovarian 33.3% | SK-OV-3 ovarian 45.1% | IGROV1 ovarian 11.9% | OVCAR-3 ovarian 55.1% | T-47D breast 19.4% | BT-549 breast 15.6% | MDA-MB-435 melanoma 49% | SW-620 colon 58% | MCF7 breast 23.8%

C/C(=N/NC(N)=O)c1ccco1
inactive: RPMI-8226 leukemia 118% | OVCAR-8 ovarian 106% | OVCAR-5 ovarian 100% | OVCAR-4 ovarian 110% | IGROV1 ovarian 104% | OVCAR-3 ovarian 104% | HS 578T breast 110% | NCI/ADR-RES ovarian 101% | T-47D breast 83.5% | BT-549 breast 102% | MDA-MB-435 melanoma 107% | SW-620 colon 109% | MCF7 breast 98.4% | HCT-116 colon 101% | HCC-2998 colon 92.1% | KM12 colon 102%

O=C(Nc1ccccc1)OCCc1ccccc1
inactive: OVCAR-8 ovarian 103% | OVCAR-5 ovarian 92.7% | OVCAR-4 ovarian 91.4% | SK-OV-3 ovarian 110% | IGROV1 ovarian 103% | OVCAR-3 ovarian 118% | HS 578T breast 120% | NCI/ADR-RES ovarian 110% | T-47D breast 104% | BT-549 breast 98.1% | MDA-MB-435 melanoma 99% | SW-620 colon 106% | MCF7 breast 93.7% | HCT-116 colon 109% | HCC-2998 colon 99.7% | KM12 colon 111%

O=C(OCC(O)C1OC(c2ccccc2)OC(COC(=O)c2ccccc2)C1O)c1ccccc1 (stereo not drawn)
inactive: OVCAR-8 ovarian 103% | OVCAR-5 ovarian 105% | OVCAR-4 ovarian 93.2% | SK-OV-3 ovarian 108% | OVCAR-3 ovarian 118% | HS 578T breast 116% | NCI/ADR-RES ovarian 107% | T-47D breast 109% | BT-549 breast 110% | MDA-MB-435 melanoma 102% | SW-620 colon 109% | MCF7 breast 91.1% | HCT-116 colon 109% | HCC-2998 colon 103% | KM12 colon 111%

O=C(N/N=C/c1ccccc1O)Nc1nn[nH]n1
inactive: RPMI-8226 leukemia 95.6% | OVCAR-8 ovarian 101% | OVCAR-5 ovarian 92.3% | OVCAR-4 ovarian 102% | IGROV1 ovarian 111% | OVCAR-3 ovarian 116% | HS 578T breast 99% | NCI/ADR-RES ovarian 109% | T-47D breast 105% | BT-549 breast 111% | MDA-MB-435 melanoma 98.3% | SW-620 colon 101% | MCF7 breast 88.6% | HCT-116 colon 89% | KM12 colon 114%

From PubChem BioAssay (NCI)
